# In all, about 1,100 compounds were measured (“Renilla luciferase signal (cell health) relative to plate median”: median about 0.97, highest 2% from about 1.6 on). Only a selection was taken, and the highest values are over-represented in it overall.
# System: HEK293T (UBE3A T485A transfected, BAR Wnt reporter)
# Assay: Renilla luciferase signal (cell health) relative to plate median (fold (linear ratio)); higher = higher Renilla signal
# Conditions: 24 h
# Procedure, shortened: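 HEK293T cells were seeded at 4500 cells/well in white 384-well plates and grown in DMEM with 10% FBS at 37°C and 5% CO2. The cells were transfected using Fugene 6 with a BAR firefly luciferase Wnt reporter, TK-Renilla and an expression plasmid, and four hours later robots added the chemicals at 0.01–100 uM for 24 h before a Dual-Glo luciferase readout. Wnt activity was taken as the firefly/Renilla ratio and cell health as raw Renilla, each median-centred per plate. Values are averages of four biological replicates.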
Structure (SMILES),Renilla luciferase signal (concentration: 0.1 uM),Renilla luciferase signal (concentration: 1 uM),Renilla luciferase signal (concentration: 10 uM),Renilla luciferase signal (concentration: 100 uM),Renilla luciferase signal (concentration: 0.01 uM)
CCNc1ccccc1 [N-Ethylaniline],1.01,0.97,1.08,1.17,
c1ccc(Nc2ccccc2)cc1 [Diphenylamine],1.05,1.06,1.09,1.82,1.09
CCCCCCCCCCCCCCCCCC(=O)O [Octadecanoic acid],0.913,0.958,0.923,1.4,
CCCCCCCCCCCCCCO [1-Tetradecanol],0.93,0.831,0.94,0.92,
c1ccc2cc3ccccc3cc2c1 [Anthracene],1.34,1.26,0.952,0.992,
"CC1(C)C(=O)N(Cl)C(=O)N1Cl [1,3-Dichloro-5,5-dimethylhydantoin]",0.99,1.06,1.04,0.988,
"OCC(CO)(CBr)CBr [2,2-Bis(bromomethyl)-1,3-propanediol]",0.999,0.961,1.01,1.07,
Cn1cnc([N+](=O)[O-])c1Sc1ncnc2nc[nH]c12 [Azathioprine],0.939,0.983,0.605,0.0481,
"Nc1cccc(N)c1 [1,3-Benzenediamine]",1.19,1.05,1.19,1.74,
O=C(O)CC(O)C(=O)O (configuration not stated) [Malic acid],1.33,1.26,1.32,1.29,
"CCCCCCCC/C=C\CCCCCCCC(=O)OC[C@@H](O)[C@H]1OC[C@H](O)[C@H]1O [Sorbitan, mono-(9Z)-9-octadecenoate]",1,0.88,0.863,0.85,
Fc1ccccc1[C@@H](F)CO[C@H]1CC[C@H](Nc2[nH]cnc3nncc2-3)CC1,1.06,1.09,0.996,0.148,
CC(=O)CC(c1ccccc1)c1c(O)c2ccccc2oc1=O (configuration not stated) [Warfarin],1.16,0.923,0.762,1.24,
CNC(CC(=O)O)C(=O)O (configuration not stated),1.14,0.949,1.02,1.9,1.02
Cc1oc(-c2ccccc2)nc1CCOc1cccc2c1ccn2CCC(=O)O,0.873,0.846,0.748,0.478,

# Reference: the supplement of paper PMC9254222
